This is part of a sample that, as a whole, favours compounds with a hit. Of some 83,000 tested, about 20% had one in any assay.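 Interpretation: 100, growth as untreated; towards 0, rising growth inhibition; 0, no net growth; 0 to -100, cell death. Compounds scoring below 10 were considered active.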 Unmarked numbers belong to inactive results. Active and inactive are the calls of the source.
Tests used:
Assay in all cases: NCI-60 one-dose screen, 48 h (100 = growth as untreated, 0 = no growth, -100 = all killed)
Details in all cases: 10 µM unless noted
NCI-H23 lung = test system: NCI-H23 lung
NCI-H226 lung = test system: NCI-H226 lung
NCI-H322M lung = test system: NCI-H322M lung
HOP-62 NSCLC = test system: HOP-62 NSCLC
HOP-92 NSCLC = test system: HOP-92 NSCLC
NCI-H522 lung = test system: NCI-H522 lung
A549/ATCC NSCLC = test system: A549/ATCC NSCLC
786-0 renal = test system: 786-0 renal
COLO 205 colon = test system: COLO 205 colon
DU-145 prostate = test system: DU-145 prostate
K-562 leukemia = test system: K-562 leukemia
MALME-3M melanoma = test system: MALME-3M melanoma
MDA-MB-231 breast = test system: MDA-MB-231 breast
RXF 393 renal = test system: RXF 393 renal
SF-268 CNS = test system: SF-268 CNS
SF-295 CNS = test system: SF-295 CNS
SF-539 CNS = test system: SF-539 CNS
UACC-257 melanoma = test system: UACC-257 melanoma
M14 melanoma = test system: M14 melanoma
NCI-H460 lung = test system: NCI-H460 lung

Row | Structure (SMILES) | growth (NCI-H23 lung) | growth (NCI-H226 lung) | growth (NCI-H322M lung) | growth (HOP-62 NSCLC) | growth (HOP-92 NSCLC) | growth (NCI-H522 lung) | growth (A549/ATCC NSCLC) | growth (786-0 renal) | growth (COLO 205 colon) | growth (DU-145 prostate) | growth (K-562 leukemia) | growth (MALME-3M melanoma) | growth (MDA-MB-231 breast) | growth (RXF 393 renal) | growth (SF-268 CNS) | growth (SF-295 CNS) | growth (SF-539 CNS) | growth (UACC-257 melanoma) | growth (M14 melanoma) | growth (NCI-H460 lung)
1 | Cc1cc(=O)oc2cc(OCC(O)CNN3C(=O)c4cccc5c(N6CCN(C)CC6)ccc(c45)C3=O)ccc12 (stereo not given) | 98.4% | 102% | 101% | 99.8% | 68.3% | 98.2% | 99.8% | 97.8% | 87.7% | 96.6% | 80.4% | 14.5% | 89.3% | 82.3% | 91.4% | 108% | 81.2% | 72.9% | 89.7% | –
2 | O=C(COc1ccc(/C=C2/C(=O)Nc3ccc(Cl)cc32)cc1)Nc1ccc(Br)cc1 | -53.6% (active) | -48.5% (active) | 0.856% (active) | -72.6% (active) | -48.4% (active) | -35% (active) | -66.2% (active) | -78.9% (active) | 2.47% (active) | -9.85% (active) | 2.94% (active) | -41.5% (active) | -33.7% (active) | -65.7% (active) | 16.7% | -59.7% (active) | -84.9% (active) | 15.1% | -2.56% (active) | –
3 | Cc1ccc(C2CC(c3ccc(NC(=O)Nc4ccccc4)cc3)=NN2c2ccc(S(N)(=O)=O)cc2)cc1 (stereo not given) | -95.8% (active) | -80.4% (active) | -96.5% (active) | -72.9% (active) | -81.3% (active) | -84% (active) | -61.4% (active) | -87.9% (active) | -66.3% (active) | -76.2% (active) | 6.16% (active) | -96.5% (active) | -90.8% (active) | -91.3% (active) | -74.5% (active) | -71.2% (active) | -99.3% (active) | -71.6% (active) | -73.2% (active) | –
4 | Cc1cccc(C)c1Nc1nnc(-c2c[nH]c3ccccc23)o1 | 88.8% | 78.9% | 98% | 83.1% | 89.9% | 89.4% | 98.1% | 105% | 110% | 107% | 98.4% | 78.4% | 79.1% | 108% | 104% | 96% | 94.1% | 95.7% | 102% | –
5 | C=CCSc1nnc(-c2c(C)nc3sccn23)o1 | 88.7% | 76.1% | 84.9% | 106% | 72.4% | 89% | 92.7% | 89.8% | 107% | 110% | 98.3% | 109% | 92.6% | 99.9% | 110% | 89.2% | 90.4% | 86.9% | 92.5% | –
6 | COC(=O)CSC1=C(C)C(=O)C(OC)=C(OC)C1=O | 94.3% | 93.1% | 93.1% | 85.3% | 75.5% | 72.2% | 90.4% | 99.9% | 102% | 103% | 13.6% | 89.9% | 85.4% | 105% | 100% | 106% | 98.1% | 78.1% | 91.1% | –
7 | Cc1cccc(/C=C/c2ccc(NC(=S)NCCCCN(C)C)cc2)c1 | -99.7% (active) | -72.1% (active) | -91.1% (active) | -67.4% (active) | -57.2% (active) | -73.7% (active) | -57.9% (active) | -57.4% (active) | -69.5% (active) | -82.7% (active) | 3.99% (active) | -96.1% (active) | -94.4% (active) | -91.8% (active) | -52.4% (active) | -95.6% (active) | -86.4% (active) | -65.4% (active) | -64.4% (active) | –
8 | Fc1ccc(N2CC(Cn3c(C(F)(F)F)cc4c(Cl)ncnc43)C2)c(F)c1 | -76% (active) | 116% | – | 46.8% | -7.85% (active) | 9.73% (active) | 108% | 79.2% | 65% | -6.58% (active) | -57% (active) | 89.7% | -81.9% (active) | -51.1% (active) | -42% (active) | 87.8% | 50.2% | 11.4% | -60.9% (active) | -72.9% (active)
9 | CN(C(=O)CN1C(=O)/C(=C/c2ccco2)SC1=S)C1CCS(=O)(=O)C1 (stereo not given) | 100% | 100% | – | 123% | 102% | 15.4% | 102% | 93.4% | 119% | 103% | 85.1% | 97.1% | 108% | 108% | 93.9% | 104% | 104% | 96.4% | 94.6% | 95.5%
10 | CC(=O)Nc1ccc(S(=O)(=O)Nc2ccc(-c3ccc4c(c3)NC(=O)/C4=C\c3ccc[nH]3)cc2)cc1 | 42.1% | 85% | 64.8% | 87% | 91.5% | 75.2% | 79.6% | 104% | 96.6% | 93.4% | 64.8% | 92.5% | 88.7% | 107% | 112% | 94.9% | 84% | 102% | 100% | –
11 | O=C(N/N=C/c1ccc(Cl)cc1)c1ccc(OCc2nc3ccc(Cl)cc3[nH]2)cc1 | 4.91% (active) | 77.4% | 71.3% | -41.6% (active) | 19.6% | 7.51% (active) | -60.1% (active) | -63.1% (active) | 4.04% (active) | -36.1% (active) | 14.6% | 37.5% | 6.26% (active) | -10% (active) | 82.1% | 13.8% | 67.6% | 24.8% | -14.1% (active) | –
12 | C/C(=N\Nc1ccc(C(=O)O)cc1)c1cnn(-c2cc(=O)[nH]c3ccc(C)cc23)c1C | 106% | 90.1% | 98.2% | 93.1% | 6.13% (active) | 89.4% | 104% | 93.2% | 118% | 107% | 101% | 83.3% | 91.1% | 93.7% | 97.2% | 95.5% | 101% | 106% | 96.3% | –
13 | Cc1nn(-c2ccccc2)c2nc(C)n(C(=O)N/N=C/c3cccc([N+](=O)[O-])c3)c(=O)c12 | 77.7% | 105% | – | 98.6% | 103% | 47.4% | 83.7% | 108% | 117% | 99.9% | 62% | -10.2% (active) | 94.7% | 115% | 101% | 101% | 105% | 78.4% | 80.4% | 93.7%
14 | COC(=O)c1cc(C(=O)CBr)n2c1ccc1c3ccccc3ccc12 | 51.4% | 53.4% | – | 48.9% | 53.2% | 59.1% | 31.3% | 52.1% | 38.7% | 69.3% | 43% | 51.2% | 69.8% | 67% | 74.7% | 37.2% | 43.6% | 82.6% | 69.5% | 39.4%
15 | CCOc1ccccc1NC(=O)N/C(N)=N/c1nc2ccccc2s1 | 12.6% | 33.9% | – | 33.6% | -13.4% (active) | -39.8% (active) | 13.6% | 12.9% | -78.1% (active) | -4% (active) | 10.1% | 42% | 0.962% (active) | 48.7% | 27.3% | 3.78% (active) | -27.7% (active) | 52.2% | 13.4% | 6.47% (active)
